Test results taken from the supplement of paper PMC13380429.
Values without a mark were called inactive.

Tested on: Vero E6 infected with SARS-CoV-2
Experiment: inhibition of SARS-CoV-2 cytopathic effect; higher = more antiviral protection, active = above 15
Settings: 48 h

Row | SMILES | inhibition of SARS-CoV-2 cytopathic effect (1 nM) [%] | inhibition of SARS-CoV-2 cytopathic effect (8.33 nM) [%] | inhibition of SARS-CoV-2 cytopathic effect (100 nM) [%] | inhibition of SARS-CoV-2 cytopathic effect (833.33 nM) [%] | inhibition of SARS-CoV-2 cytopathic effect (10000 nM)
1 | CCN(CC)CCNC(=O)COc1ccc(OC)cc1 [mefexamide] | 1.84 | 2.71 | -0.86 | -0.89 | -2.3%
2 | C[N+]1([O-])[C@@H]2C[C@@H](OC(=O)[C@H](CO)c3ccccc3)C[C@H]1[C@@H]1O[C@@H]12 (stereo not given in full) [scopolamine-N-oxide] | 7.18 | 4.58 | 3.81 | 13.6 | 3.51%
3 | CCN(CC)CCCC(C)Nc1ccnc2cc(Cl)ccc12 (stereo not given) [chloroquine] | -1.07 | -2.02 | 0.51 | -0.4 | -1.51%
4 | CC(=O)CC(=O)O [lithium-acetoacetate] | -0.56 | -0.05 | 1.48 | 1.82 | 0.27%
5 | O=C(Nc1ccc([N+](=O)[O-])cc1Cl)c1cc(Cl)ccc1O [niclosamide] | -0.87 | -2.63 | 0.39 | 11.4 | 4.29%
6 | CCN(CC)CCNC(=O)c1c(C)[nH]c(/C=C2\C(=O)Nc3ccc(F)cc32)c1C [sunitinib] | 0.55 | -1.31 | 2.08 | -2.15 | 30.3% (active)
7 | N[C@H]1C[C@@H]1c1ccc(-c2cccc(O)c2)cc1 | 1.62 | -1.45 | -0.41 | -1.63 | -0.24%
